Measured values taken from PubChem BioAssay (NCI).
“And” between values parts separate entries of the source, which are not always exact repeats. Equal values may be shown once. This is part of a sample that, as a whole, favours compounds with a hit. Of some 83,000 tested, about 20% had one in any assay.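 For each line, cells grew in 96-well plates with the test compound present at a single concentration for 48 hours.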 The source made the active and inactive calls. The calls were made as follows: active = growth percent below 10; inactive = the rest.

These compounds were tested on TK-10 renal (assay: NCI-60 one-dose screen, 48 h (100 = growth as untreated, 0 = no growth, -100 = all killed)). Conditions: 100 µM.
`COc1ccc(C(=O)/C=C/c2ccc(OCc3cccc(C(F)(F)F)c3)c(OC)c2)cc1OC` was tested, and the growth was 7.32% (active). `CCN(Cc1ccccc1)c1ccc(/C=C2\COc3ccccc3C2=O)cc1` was tested, and the growth was 53.3% (inactive). In the case of `CC(=O)/C=C/c1ccc(OCc2ccc(C(C)(C)C)cc2)cc1`, the growth is reported as 55.1% (inactive). In the case of `O=C(/C=C/c1cccc(Oc2ccc(Cl)cc2)c1)c1ccccc1`, the growth is reported as -99.2% (active). `CC(=O)/C=C/c1ccc(OCc2ccc(Cl)cc2)cc1` was tested, and the growth was 27.9% (inactive). `CC(=O)/C=C/c1ccc(N(C)Cc2ccc(C(C)(C)C)cc2)cc1` was tested, and the growth was -13.7% (active). `CC[C@]12CN3CCc4c([nH]c5ccccc45)[C@@](C(=O)OC)(c4cc5c(cc4OC)N(C)[C@H]4[C@@](O)(C(=O)OC)[C@H](OC(C)=O)[C@]6(CC)C=CCN7CC[C@]54[C@@H]76)CC(C3)[C@H]1O2` (some centres not stated) was tested, and the growth was 88% (inactive) and -96.5% (active).
